Results on 113 compounds are retold here after PubChem BioAssay AID493240 (Broad Institute, 2011).

Hit rate of the full screen: of about 1,300 compounds, about 270 (21%) were called active. No rule for the calls is given here. These entries were drawn from the full list. Results with a measured potency or affinity are listed apart.

This assay in a line: cytotoxicity in parental SK-MEL-5 melanoma cells – cell-based, CellTiter-Glo, cherry-picked, set 3, orthogonal assay for MITF inhibitor project, dose response (AID 493240). The following applies: SK-MEL-5 viability, ATP luminescence (CellTiter-Glo), 24 h; series mostly up to 35 µM. A general note: Cellular ATP, detected with luciferase, serves as a proxy for viable cell number.
Turning to `Cc1cccc2sc(N(CCCN(C)C)C(=O)c3nc4ccccc4s3)nc12`, the result was inactive.

Regarding `COc1ccc(C)c2sc(N(CCN(C)C)C(=O)/C=C/c3cccs3)nc12`, the result was inactive.

For the compound `Cn1nc([N+](=O)[O-])nc1S(C)(=O)=O`, the outcome was inactive.

Consider `COc1cccc(-c2nnc3n2N=C(C(C)(C)C)CS3)c1`, for which the outcome was inactive.

Turning to `COC(=O)[C@@H]1C[C@]2(OC(=O)c3ccccc3)C=CC(=O)C[C@@H]2N1C(=O)OCc1ccccc1`, the result was inactive.

In the case of `Cc1occc1C(=O)N/N=C/c1ccc(OCc2ccccc2)cc1`, the outcome was inactive.

Take `CC(=O)SC(C[N+](=O)[O-])c1cn(C(C)=O)c2ccccc12` (stereo not drawn): the outcome was inactive.

Turning to `Cc1ccc(-c2cn3nc(C)c(C)nc3n2)cc1`, the outcome was inactive.

On to `O=C(Nc1ccc(-c2nc3ncccc3o2)cc1)c1ccc([N+](=O)[O-])o1`, for which the result was inactive.

Consider `NC(=O)c1cc([N+](=O)[O-])ccc1NCc1ccc(N)cc1`, for which the result was inactive.

In the case of `COc1ccc(-c2csc(Nc3ccccn3)n2)cc1OC`, the outcome was inactive.

Take `CC1CCN(C(=O)c2cc3ccccc3o2)CC1`: the result was inactive.

With `c1ccc(-c2cn3nc4c(nc3n2)CCCC4)cc1`, the result was inactive.

On to `O=S(=O)(CC(CN1CCCCC1)N1CCCCC1)c1ccc2ccccc2c1` (stereo not drawn), for which the outcome was inactive.

With `Cc1ccc(S(=O)(=O)CC(CN2CCCCC2)N2CCCCC2)cc1` (stereo not drawn), the outcome was inactive.

As for `O=C(Nc1ccccc1F)C(=O)Nc1cccc2ccccc12`, the result was inactive.

Regarding `c1ccc(-n2ncc3c(NCc4cccs4)ncnc32)cc1`, the outcome was inactive.

As to `COc1cccc(/C=N/Nc2ncnc3c2ncn3Cc2ccccc2)c1O`, the outcome was inactive.

On to `COc1cccc(C(=O)Nc2ccc3c(cc2=O)[C@@H](NC(C)=O)CCc2cc(OC)c(OC)c(OC)c2-3)c1`, for which the outcome was inactive.

As for `CCc1nc2oc3ccc(C)cc3c(=O)c2cc1C(=O)OC`, the result was inactive.

As to `CNC(=O)COC(=O)c1ccccc1C(=O)c1ccc(Cl)c([N+](=O)[O-])c1`, the outcome was inactive.

`Cc1cc(C(=O)O/N=C(\N)c2ccncc2)ccc1[N+](=O)[O-]`: the result was inactive.

With `CCCNC(=O)COC(=O)c1ccccc1C(=O)c1ccc(Cl)c([N+](=O)[O-])c1`, the result was inactive.

As to `CCC(=O)Nc1cc(C(=O)OCC(=O)c2ccccc2Cl)ccc1C`, the outcome was inactive.

With `O=C(COC(=O)c1ccc(F)c([N+](=O)[O-])c1)NC(=O)NCc1ccccc1`, the outcome was inactive.

Turning to `O=C(COC(=O)c1ccccc1C(=O)c1ccc(Cl)c([N+](=O)[O-])c1)NC1CC1`, the result was inactive.

Consider `CC(=O)OCCNc1cc(Sc2nc3ccccc3[nH]2)c2nonc2c1[N+](=O)[O-]`, for which the result was inactive.

Regarding `CNc1oc(/C=C/c2cccc(OC)c2)nc1C#N`, the result was inactive.

Consider `Cc1ccc2oc(Nc3nc(C)c(C)c(C)n3)nc2c1`, for which the outcome was inactive.

Turning to `Cc1ccc2nc(-c3cccnc3)oc2c1`, the result was inactive.

On to `CC(C)c1ccc(/C=N/Nc2ccc(C(=O)O)cc2)cc1`, for which the result was inactive.

Turning to `O=C(NCc1csc(-c2cccs2)n1)C1CCC1`, the outcome was inactive.

As for `CCOc1ccc2nc(NC(=O)Cc3cccs3)sc2c1`, the outcome was inactive.

Regarding `CC(C)S(=O)(=O)c1csc(C(=O)Nc2ccc(F)cc2)c1N`, the outcome was inactive.

As for `C=CCN=C1NN=C(c2ccc3c(c2)OCCO3)CS1`, the outcome was inactive.

In the case of `C=CCn1c(C)cc(C2=NNC(=NC(C)(C)C)SC2)c1C`, the outcome was inactive.

For the compound `O=C(NC1CC1)C1CCN(S(=O)(=O)c2ccc(Cl)c([N+](=O)[O-])c2)CC1`, the outcome was inactive.

Turning to `CC(C)CN=C(NS(=O)(=O)c1ccccc1)C(Cl)(Cl)Cl`, the result was inactive.

In the case of `O=C(CN1CCCCC1)Nc1scc2c1c(=O)oc1ccccc12`, the result was inactive.

On to `CN1CCN(c2ccccc2NC(=O)c2ccc([N+](=O)[O-])o2)CC1`, for which the outcome was inactive.

Take `CC(C)C(=O)N1CCN(c2ccc(NC(=O)c3ccc([N+](=O)[O-])o3)cc2)CC1`: the result was inactive.

Consider `CCN1CCN(/C=N/c2nc3c(s2)CCCC3)CC1`, for which the outcome was inactive.

In the case of `Oc1ccc(-c2nnc(SCC3CCCCC3)o2)cc1`, the outcome was inactive.

With `CC(=NNC(=S)N1CCN(c2ccccn2)CC1)c1nccs1`, the outcome was inactive.

As to `O=C1CN(c2ccccc2)C(=S)N1C(=O)c1ccc(Br)cc1`, the result was inactive.

For `COc1ccc(C(=O)CN2Cc3ccccc3C2=N)cc1`, the outcome was inactive.

Take `O=C(COC(=O)CCN1C(=O)/C(=C\C=C\c2ccccc2)SC1=S)Nc1cc(F)ccc1F`: the outcome was inactive.

With `COc1cc(C(=O)Oc2c(CN3CCOCC3)cc(Cl)c3cccnc23)cc(OC)c1OC`, the outcome was inactive.

In the case of `C/C(=N\NC(=O)COc1ccccc1-c1ccccc1)c1ccccn1`, the result was inactive.

As for `CCOC(=O)COc1ccc2ccccc2c1/C=C/[N+](=O)[O-]`, the outcome was inactive.

In the case of `O=C(/C=C/c1ccc([N+](=O)[O-])s1)N1CCCCC1`, the outcome was inactive.

Take `O=C(Nc1ccc(Cl)cc1)N1CC=CCC1`: the outcome was inactive.

`NC(=O)c1c(NC(=O)c2cccnc2)sc2c1CCCCC2`: the result was inactive.

Turning to `O=C(N/N=C/c1cc([N+](=O)[O-])ccc1N1CCNCC1)c1ccc([N+](=O)[O-])cc1`, the outcome was inactive.

As to `OCC1CCCC(n2cnc3c(=S)nc[nH]c32)O1` (stereo not drawn), the outcome was inactive.

Take `CN(C)CCNC(=O)COc1ccc(C23CC4CC(CC(C4)C2)C3)cc1`: the outcome was inactive.

As for `O=C(CSc1ccc(Cl)cc1)NC1CCCC1`, the result was inactive.

Take `Cc1cc(C=C2C(=O)c3ccccc3C2=O)c(C)n1-c1ccccc1`: the result was inactive.

Regarding `N#CC1=C(c2ccccc2)/C(=C/c2ccccc2)OC1=O`, the outcome was inactive.

On to `Cc1ccccc1-n1ncc2c([N+](=O)[O-])cc([N+](=O)[O-])cc21`, for which the outcome was inactive.

For the compound `Cc1cc2oc(=O)cc(C)c2cc1NC(=O)CCC(=O)O`, the outcome was inactive.

On to `Cn1c(SC2=CS(=O)(=O)c3ccccc32)nc2ccccc21`, for which the result was inactive.

For the compound `COc1ccc(C(=O)NC(=O)Nc2cc(C)ccn2)cc1`, the result was inactive.

Turning to `Cc1cnn(C(=S)NCCc2ccccc2)c1`, the result was inactive.

Consider `Cc1cc(NCCCn2ccnc2)n2ncc(-c3ccccc3)c2n1`, for which the result was inactive.

Regarding `CC(=O)c1ccc(N/C=C/C(=O)c2ccc(Br)cc2)cc1`, the result was inactive.

Consider `COc1ccc(C(=O)N/N=C/c2cc(Br)ccc2O)cc1OC`, for which the result was inactive.

As for `CCOc1cc(/C=C(/C#N)c2ccc(Cl)cc2)cc(Cl)c1OCC(=O)O`, the result was inactive.

On to `O=[N+]([O-])c1ccc(N/N=C/C=C/c2ccco2)cc1`, for which the outcome was inactive.

Consider `O=C(Nc1ccc(N2CCN(C(=O)c3ccc(Cl)cc3)CC2)cc1)c1ccc([N+](=O)[O-])o1`, for which the outcome was inactive.

As to `Cc1ccccc1C(=O)N1CCN(c2ccc(NC(=O)c3ccc([N+](=O)[O-])o3)cc2)CC1`, the outcome was inactive.

Turning to `CCC(=O)N1CCN(c2ccc(NC(=O)c3ccc([N+](=O)[O-])o3)cc2)CC1`, the outcome was inactive.

On to `CS(=O)(=O)N1CCN(c2ccc(NC(=O)c3ccc([N+](=O)[O-])o3)cc2)CC1`, for which the outcome was inactive.

For the compound `CC(C)(C)c1ccc(C(=O)Nc2ccc(CC(=O)O)cc2)o1`, the outcome was inactive.

Turning to `Cn1c(COc2ccccc2Br)nc2ccccc21`, the result was inactive.

Consider `C[C@H]1CCC[C@]2(C)C[C@H]3OC(=O)C(CN4CCCCCC4)[C@H]3C=C12` (stereo partly drawn), for which the result was inactive.

Take `COc1ccc(NC(=O)c2cc3ccccc3[nH]2)cc1`: the outcome was inactive.

With `O=C(NCc1ccco1)c1ccc(COCC(F)(F)F)cc1`, the outcome was inactive.

On to `COc1cc2nc(SCC(=O)NCc3ccco3)n(Cc3ccc(Cl)cc3)c(=O)c2cc1OC`, for which the result was inactive.

Take `CCN(C(=O)c1ccco1)c1nc(-c2ccc(OC)cc2)cs1`: the outcome was inactive.

As for `CCOCCCNC(=O)/C(C#N)=C/c1ccc([N+](=O)[O-])o1`, the result was inactive.

For `CC1CC(C)CN(C(=O)/C=C/c2ccc([N+](=O)[O-])s2)C1` (stereo not drawn), the result was inactive.

Turning to `COc1ccc(C(=O)C(CN2CCOCC2)c2ccccc2)cc1` (stereo not drawn), the result was inactive.

Consider `CCNC(=O)CC1C(=O)N(c2ccc(F)cc2)C(=O)N1CCc1ccc(OC)cc1` (stereo not drawn), for which the outcome was inactive.

In the case of `COc1ccc(C(=O)CCNc2ccc(F)cc2)cc1`, the outcome was inactive.

For `COc1ccc(C(=O)C(CN2CCCC2)c2ccccc2)cc1` (stereo not drawn), the outcome was inactive.

`CC(C)(C)c1ccc(-c2cc(N)n[nH]2)cc1`: the outcome was inactive.

For `O=C(Nc1ccc(Cl)cc1)C1C2CCCCC21` (stereo not drawn), the result was inactive.

On to `CCOC(=O)N1C(=O)[C@@](CC)(c2ccccc2)N1C(=O)OCC`, for which the result was inactive.

For the compound `O=S1(=O)CCC(NC(=S)SCc2ccccc2Br)C1` (stereo not drawn), the outcome was inactive.

Take `O=C(CSCC(=O)Nc1ccccc1)N/N=C/c1c(O)ccc2ccccc12`: the outcome was inactive.

`CCOC(=O)c1cn2nc(Oc3ccccc3)ccc2n1`: the outcome was inactive.

Consider `COc1ccc(/C=C2\SC(=S)N(CCCC(=O)NNC(=O)c3ccccc3O)C2=O)cc1`, for which the outcome was inactive.

Turning to `CN(C)CCNc1ccc2nnn3c4ccc(O)cc4c(=O)c1c23`, the outcome was inactive.

As for `O=C(Nc1ccccc1Cl)Nc1cccc2cccnc12`, the outcome was inactive.

`COc1ccc2oc(=N)c(C(=O)Nc3ccccc3Cl)cc2c1`: the result was inactive.

As for `Cc1cc(C(=O)Nc2cccc(C(=O)O)c2)oc1C`, the outcome was inactive.

In the case of `CCSc1nc2c(cnn2-c2ccccc2)c(=O)n1N`, the outcome was inactive.

With `O=C(O)c1cccc(N/N=C/c2ccc(OC(F)(F)F)cc2)c1`, the outcome was inactive.

For `COc1cc(C2C(C#N)=C(N)Oc3cc4c(cc32)OCO4)cc(OC)c1OC` (stereo not drawn), the result was inactive.

Turning to `O=C(C[n+]1cc(-c2ccc(F)cc2)n2c1CCC2)c1cccs1`, the outcome was inactive.

With `Clc1ccc(-c2c[n+](Cc3cccc(Cl)c3)c3n2CCC3)cc1`, the result was inactive.

As for `Nc1ccc(-c2nc3c(Cl)cc(N)cc3[nH]2)cc1`, the result was inactive.

On to `C=CCSC(=S)NC1CCS(=O)(=O)C1` (stereo not drawn), for which the result was inactive.

As to `C/C(=N\NC(=O)C(C)Oc1ccc([N+](=O)[O-])cc1)c1ccccn1` (stereo not drawn), the result was inactive.

As to `O=C(/C=C/c1ccc([N+](=O)[O-])s1)N1CCCC1`, the result was inactive.

With `COc1ccc(NC(=O)c2cc(F)cc(F)c2)cc1Cl`, the result was inactive.

As to `COc1ccc(C(=O)Nc2ccc3ccccc3c2)cc1OC`, the result was inactive.

In the case of `COc1ccc(NC(=O)c2scc(S(=O)(=O)C(C)C)c2N)cc1`, the outcome was inactive.

`O=C(/C=C/c1ccccc1)Nc1cccc(C(=O)O)c1`: the result was inactive.

For `O=C(Nc1ccccc1F)c1ccc2c(c1)OCO2`, the outcome was inactive.

With `Cc1cccc(OCC(=O)Nc2cccc(O)c2)c1`, the outcome was inactive.

With `CC1(C)Cc2c(sc(NC(=O)Nc3ccccc3)c2C(N)=O)CO1`, the outcome was inactive.
